The values below come from PubChem BioAssay AID2551 (National Center for Advancing Translational Sciences (NCATS), 2010).

The structures appear in SMILES notation. About 17,000 (5.5%) of roughly 310,000 compounds were called active. Another 11% or so got no clear call; they are omitted. Shown is part of a subset that was picked to be rich in actives. A call without a number means that no potency is given here. Unmarked numbers belong to inactive results. The call rests on the fitted dose curve; in most records, active means well fitted inhibition curve with a large enough effect; inconclusive means small, poorly fitted or top-dose-only effect, or effect the other way; inactive means no such curve, though single readings can be large or run the other way.
Potency means the concentration at half of the fitted maximal effect.

Chain of Nuclear receptor ROR-gamma (Mus musculus) (P51450 whole entry, looked up, the tested form may be a part): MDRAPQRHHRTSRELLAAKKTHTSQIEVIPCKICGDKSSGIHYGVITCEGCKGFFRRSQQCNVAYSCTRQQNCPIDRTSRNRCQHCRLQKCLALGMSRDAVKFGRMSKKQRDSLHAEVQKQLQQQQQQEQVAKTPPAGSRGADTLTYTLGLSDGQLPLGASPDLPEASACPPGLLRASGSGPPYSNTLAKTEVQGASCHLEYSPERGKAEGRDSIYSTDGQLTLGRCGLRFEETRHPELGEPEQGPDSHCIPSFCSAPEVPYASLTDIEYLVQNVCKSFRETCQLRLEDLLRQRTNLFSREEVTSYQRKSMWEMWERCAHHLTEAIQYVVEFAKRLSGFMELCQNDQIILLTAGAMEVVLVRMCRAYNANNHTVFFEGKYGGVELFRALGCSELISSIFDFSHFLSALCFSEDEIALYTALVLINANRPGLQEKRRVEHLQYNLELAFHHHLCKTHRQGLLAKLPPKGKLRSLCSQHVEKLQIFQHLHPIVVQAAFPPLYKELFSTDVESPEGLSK

This experiment has as its target Nuclear receptor ROR-gamma (Mus musculus) (UniProt P51450). Put plainly: qHTS for inhibitors of ROR gamma transcriptional activity. Further: nearly all actives have a fitted effect of over 60% in size. The note with it: Drosophila S2 Gal4-RORgamma UAS-luciferase reporter, 20 h; series mostly up to 53.6 µM. The method, boiled down:
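Compounds are pin-transferred onto Drosophila Schneider cells expressing a copper-inducible Gal4–ROR gamma transactivation domain fusion. After 1 hr, copper sulfate is added to 700 uM final; luciferase is read 20 hr later.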
A general note: In qHTS, concentration-response curves come from the screen itself.
Regarding `Cc1ccc(S(=O)(=O)N(Cc2ccccc2)c2ccccn2)cc1[N+](=O)[O-]`, the Potency entry was “inactive”.

As for `COC(=O)c1ccc(CN2CCC(CO)(Cc3ccc(OC)cc3)CC2)cc1`, the Potency result was “inactive”.

For the compound `COc1ccc(-c2nn(-c3ccccc3)cc2/C=C\C(=O)Nc2ccc(C(=O)O)cc2)cc1`, the Potency result was “inactive”.

Turning to `COC(=O)c1ccc2c(C(C)(C)O)c(C(C)(C)O)[nH]c2c1`, the Potency entry was “inactive”.

Turning to `COC(=O)c1c(NC(=O)C(=O)N2CCCCC2)sc2c1CC(C)(C)OC2`, the Potency result is “inactive”.

In the case of `CN(C)CCn1c(=S)[nH]c2ccc(Cl)cc2c1=O`, the Potency is 10 µM (active).

Consider `O=C(NC(=O)c1ccccc1)NC(=O)c1ccccc1`, for which the Potency result is “inactive”.

In the case of `COc1ccc(C2=NOC3(CC(=O)N(c4ccc(C)cc4)C3=O)C2)cc1` (stereo not given), the Potency result was “inactive”.

As to `CCOC(=O)c1cc2ccccc2n1CC(=O)c1ccccc1`, the Potency entry is “inactive”.

Consider `CC1=NN(C(=O)CCc2ccccc2O)C(O)(C(F)(F)F)C1` (stereo not given), for which the Potency was 8.91 µM (active).

For `COC(=O)C(NC(C)=O)(Nc1nc2c(s1)CCCC2)C(F)(F)F` (stereo not given), the Potency entry was “inactive”.

As for `Cn1c(-c2ccco2)nc2cc3ccccc3cc21`, the Potency is 6.31 µM (active).

For the compound `CC(=O)OCC(=O)[C@@]1(O)CCC2C3CCC4=CC(=O)CC[C@@]4(C)[C@]3(F)C(O)C[C@]21C` (stereo not given in full), the Potency entry is “inactive”.

Regarding `O=C(C1CC1)N1N=C(c2ccc(Br)cc2)CC1(O)C(F)(F)F` (stereo not given), the Potency entry was “inactive”.

On to `OC(CNC1CCCC1)COc1ccc(F)cc1` (stereo not given), for which the Potency result was “inactive”.

With `CCC1CCCCN1C(=O)CSc1nc2c(c(=O)n1C)SC(C)C2` (stereo not given), the Potency entry was “inactive”.

As for `CSc1cccc(NC(=O)CN2C(=O)COc3ccc(S(=O)(=O)N4CCOCC4)cc32)c1`, the Potency entry was “inactive”.

`Cc1cnc(C)c(N2CCN(C(=O)C3CCC(=O)N(CCc4cccc(F)c4)C3)CC2)n1` (stereo not given): the Potency result was “inactive”.

Take `O=C(Nc1cccc(-c2cscn2)c1)C1CCN(Cc2ccsc2)CC1`: the Potency result is “inactive”.

Regarding `COc1cccc(/C=C2\C=C(c3ccc(C)cc3)OC2=O)c1OC(C)=O`, the Potency entry is “inactive”.

As to `COc1ccc(NC(=O)CSc2nncc(=O)n2N)cc1OC`, the Potency entry was “inactive”.

Take `CC1CC2=C(CC1/C=N/NC(N)=S)C(C)(C)CCC2` (stereo not given): the Potency is 1.41 µM (active).

`CCCCn1c(SCC(=O)N2CCOCC2)nc2c1c(=O)n(C)c(=O)n2C`: the Potency entry was “inactive”.

On to `CCOc1ccc(Nc2nc(Cc3nnc(SCC(=O)NC4CCCC4)n3C)cs2)cc1`, for which the Potency entry is “inactive”.

On to `CCn1c(C(C)C)n[nH]c1=S`, for which the Potency result is “inactive”.

Turning to `CCCc1nc(SCC(=O)Nc2ccc(S(=O)(=O)N(C)C)cc2)c2ccccc2n1`, the activity change, negative = inhibition was 7.51% [at 10 µM].

As to `O=C(Nc1ccc(CN2CCOCC2)cc1)c1cc(Cl)ccc1Cl`, the Potency entry was “inactive”.

As for `C/C(=N\c1nc2ccccc2n1C)c1cc(Cl)ccc1O`, the Potency result was “inactive”.

As for `COc1cc(/C=C(\C#N)c2nc3c(s2)CC(C)CC3)ccc1O` (stereo not given), the Potency is 1.41 µM (active).

On to `CC1C(=O)N(Cc2ccccc2)c2ccccc2N1C(=O)c1ccccc1` (stereo not given), for which the Potency result was “inactive”.
